# About 83,000 compounds went through this panel and 20% of them were active in at least one assay; those are over-represented in the sample as a whole.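 Method: cells in 96-well plates; compound added at one concentration; 48 h incubation; percent growth measured; values under 10 scored active.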 A number with no mark means an inactive call. The source made the active and inactive calls.
# Test system: MALME-3M melanoma
# Assay: NCI-60 one-dose screen, 48 h (100 = growth as untreated, 0 = no growth, -100 = all killed)
# Details: 10 µM unless noted
row,SMILES,growth
1,NN1C(=O)CSC1=S,109%
2,CC(=O)C(C(C)=O)C(c1ccccc1)C(C(C)=O)C(C)=O,108%
3,COc1cc(NCCN(CC(C)C)CC(C)C)c2ncc(C)cc2c1,66.7%
4,COc1ccc2c(CCC(c3ccccc3)c3ccccc3)c3[n+](cc2c1OC)CCc1cc2c(cc1-3)OCO2,-7.17% (active)
5,O=C1CC(c2ccc3c(c2)OCO3)c2ncn(-c3ccc(Cl)cc3)c2N1 (stereo unspecified),62.6%
6,Clc1nc(Cl)c2ncn(CC#CCn3cnc4c(Cl)nc(Cl)nc43)c2n1,-74.5% (active)
7,COc1ccc(C2CC(=O)c3c(O)c(OC)c(OC)c(OC)c3O2)c(O)c1 (stereo unspecified),64.7%
8,C[N+](C)(CCOC(c1ccccc1)c1ccccc1)CC(=O)OCc1ccccc1,99.7%
9,Nc1c2c(c(O)c3c1=C(CO)C=N3)=NCCS2,-96.6% (active)
10,Cc1cccc(NC(=O)[C@@H]2c3ccccc3C(=O)N(c3ccc(Cl)cc3)[C@H]2c2ccc(Cl)cc2)n1,61.1%
11,CC(N)C(Cc1ccccc1)c1ccc(Cl)cc1 (stereo unspecified),103%
12,C=CCCCC(=O)CCC(=O)OCC1O[C@@H](O[C@@H]2C(O)[C@@H](OC(C)=O)C(C)O[C@H]2O[C@H](CC=C)CCCCC)C(O)[C@@H](OC(=O)/C(C)=C/C)[C@@H]1OC(=O)/C=C/c1ccccc1 (stereo partly specified),17.7%
13,COc1ccc2c(c1OC)C(=O)O[C@@H]2[C@H]1c2c(c(C#CC#Cc3ccc(F)c(F)c3)c3c(c2OC)OCO3)CCN1C,91%

# Test system: MDA-MB-231 breast
# Assay: as above
# Details: 10 µM unless noted
row,SMILES,growth
1,COc1cc2c3c(c1)nc(C)n3CCC2,107%
2,Cc1sc2c(c1C)c(=O)nc1c(-c3nc4ccccc4s3)n[nH]n12,87.6%
3,COc1cc2c(cc1OCCCCCN1CCN(c3ncnc4ccccc34)CC1)N=CC1CCCN1C2=O (stereo unspecified),-26.6% (active)
4,COc1cc2c(cc1OCCCCN1CCN(CC(=O)Nc3ccc(Cl)cc3C(=O)c3ccccc3Cl)CC1)N=CC1CCCN1C2=O (stereo unspecified),-85% (active)
5,CCOC(=O)C1=C(C)NC(=O)NC1c1cc(=O)oc2ccc(C)cc12 (stereo unspecified),106%
6,COc1ccc2nc3cc(Cl)ccc3c(Nc3ccc(N(C)C)cc3)c2c1,89.8%
7,C[C@@H](C[C@H](CCO)c1cc(C(F)(F)F)cc(C(F)(F)F)c1)c1ccc2ccccc2c1,93.6%
8,COc1ccc2c(CCCc3ccc(Cl)cc3Cl)c3[n+](cc2c1OC)CCc1cc2c(cc1-3)OCO2,-10% (active)
9,COc1cc2c(cc1OCCCCCCN1CCN(c3ncnc4ccccc34)CC1)N=CC1CCCN1C2=O (stereo unspecified),-29.1% (active)
10,c1cc[n+](Cc2c3ccccc3cc3c2ccc2ccccc23)cc1,72.1%
11,CC(C)[C@@H]1CC[C@]2(CO2)[C@@H]2C(=O)OCC(C(=O)O)=C[C@H]21,9.95% (active)
12,N#Cc1c(NC(=O)c2cccs2)[n+]([O-])c2ccc(F)cc2[n+]1[O-],87.2%
13,CC(CCCC(=O)O)c1ccoc1 (stereo unspecified),109%
14,CCCCCCCC(=O)SCC/C=C/[C@@H]1CC(=O)NCc2nc(co2)C2=N[C@@](C)(CS2)C(=O)N[C@@H](C(C)C)C(=O)O1,-1.69% (active)
15,Nc1c(C(=O)c2ccccc2)sc2nc(-c3cccs3)ccc12,37.9%
16,COc1ccc2c(CCCCC(c3ccccc3)c3ccccc3)c3[n+](cc2c1OC)CCc1cc2c(cc1-3)OCO2,-75.1% (active)
17,CC(C)(C)C(=O)OCOP(=O)(OCOC(=O)C(C)(C)C)C1CCCN(OC(=O)c2ccccc2)C1=O (stereo unspecified),12.7%
18,O=C(Cc1ccccc1)Nc1nnc(NC2CCN(c3nnc(NC(=O)Cc4ccccc4)s3)CC2)s1,77.5%
19,CCCCCCC1(/C=N/NC(N)=O)NC(=O)NC1=O (stereo unspecified),110%
20,CC(N)C(Cc1ccc(Cl)cc1)c1ccc(Cl)cc1 (stereo unspecified),35.5%
21,CC(C)[C@@H](C)/C=C/[C@@H](C)[C@H]1CCC2=C3C=CC4=CC(=O)CC[C@]4(C)[C@H]3CC[C@@]21C,105%
22,CCOC(=O)C1=C(C)N=C2Sc3cc(OC(F)(F)F)ccc3N2[C@H]1c1ccccn1,53.9%
23,COC(=O)[C@]12CC[C@@H](C)[C@H](C)[C@@H]1C1=CC[C@@H]3[C@@]4(C)C(c5cnco5)=C[C@@](C)(CO)C4=CC[C@@]3(C)[C@]1(C)CC2,58.8%

# From PubChem BioAssay (NCI)
